Among all 5,500 compounds or so, about 2,000 (36%) were called active. Not shown: some 18% with an inconclusive outcome. Cut-off read from the data, not from the text of the source: active = normalized growth mostly below about 0.91 (no sharp cut-off); inconclusive = no clear call, values can overlap the other calls; inactive = mostly above about 0.92. Some of the results follow.
Test: chemical genetic growth profiling, strain panel (AID 1159580);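 note: tested at 20 µM; growth read once vehicle control cultures reached saturation at 30 °C; 1 = growth at the plate median or of vehicle wells; lower values mean less growth of the strain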
Conditions: S. cerevisiae deletion strains, growth OD

Measured: normalized growth

CC(C)(C)C1=CC(=O)C=C(C(C)(C)C)C1=O
inactive: locus YAL013W, strain DEP1, hits give low values 1.03 | locus YBR229C, strain ROT2, hits give low values 1.04 | locus YDL101C, strain DUN1, hits give low values 0.997 | locus YDL134C, strain PPH21, hits give low values 1.01 | locus YDR150W, strain NUM1, hits give low values 0.979 | locus YEL061C, strain CIN8, hits give low values 1 | locus YGR078C, strain PAC10, hits give low values 1.01 | locus YHR030C, strain SLT2, hits give low values 0.996 | locus YHR087W, strain rtc3, hits give low values 1 | locus YJR043C, strain POL32, hits give low values 1.02 | locus YJR075W, strain HOC1, hits give low values 1.01 | locus YLR039C, strain RIC1, hits give low values 1.03 | locus YLR058C, strain SHM2 (second series), hits give low values 1.02 | locus YLR085C, strain ARP6, hits give low values 1.05 | locus YLR262C, strain YPT6, hits give low values 1 | locus YML094W, strain GIM5, hits give low values 1.01 | locus YMR219W, strain ESC1, hits give low values 1.01 | locus YMR263W, strain SAP30, hits give low values 1.02 | locus YMR307W, strain GAS1, hits give low values 1.02 | locus YNL153C, strain GIM3, hits give low values 1.03 | locus YNL298W, strain CLA4 (second series), hits give low values 1.03 | locus YNL322C, strain KRE1, hits give low values 1 | locus YNR030W, strain Alg12, hits give low values 1.03 | locus YOL006C, strain TOP1, hits give low values 1.05 | locus YPL055C, strain LGE1, hits give low values 1.02 | locus YPL241C, strain CIN2, hits give low values 0.999 | locus YPR135W, strain CTF4, hits give low values 1.07

— PubChem BioAssay AID1159580 (chemical genetic matrix, 2015)
